Rows were chosen to be rich in hits. Some 1.1% of all compounds tested hit in one or more screens of this group.
USP2a inhib: USP2a (human) protease inhibition; USP2a enzymatic assay, qHTS inhibition; Potency, µM (doses to about 38.3 µM), for inactives: at the highest dose activity change, negative = inhibition, most hits filed as inhibitors; hit rate 0.1% among 60,000; further: potency means the concentration at half of the fitted maximal effect; nearly all actives have a fitted effect of over 60% in size
Target sequence (O75604 whole entry, looked up): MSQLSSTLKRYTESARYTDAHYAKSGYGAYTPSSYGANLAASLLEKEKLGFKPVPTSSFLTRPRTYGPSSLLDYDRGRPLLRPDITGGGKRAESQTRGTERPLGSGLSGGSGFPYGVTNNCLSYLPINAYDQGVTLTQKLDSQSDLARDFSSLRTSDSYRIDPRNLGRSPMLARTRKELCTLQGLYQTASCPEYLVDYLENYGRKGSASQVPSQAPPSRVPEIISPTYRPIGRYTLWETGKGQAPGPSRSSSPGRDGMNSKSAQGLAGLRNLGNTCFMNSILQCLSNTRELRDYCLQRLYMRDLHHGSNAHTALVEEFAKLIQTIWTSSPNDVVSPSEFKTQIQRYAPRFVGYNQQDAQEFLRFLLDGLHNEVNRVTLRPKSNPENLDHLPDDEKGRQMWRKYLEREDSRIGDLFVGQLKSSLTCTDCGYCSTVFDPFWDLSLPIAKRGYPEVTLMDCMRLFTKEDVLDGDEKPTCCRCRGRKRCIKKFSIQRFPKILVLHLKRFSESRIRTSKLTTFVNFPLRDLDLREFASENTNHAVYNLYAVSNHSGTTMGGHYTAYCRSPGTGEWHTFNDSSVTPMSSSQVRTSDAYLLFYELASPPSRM
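USP2 core (20 nM final) was preincubated with compound for 30 min at RT in 20 mM Tris-HCl pH 8.0, 2 mM CaCl2, 2 mM beta-mercaptoethanol; Ub-PLA2 (20 nM) plus NBD C6-HPC (20 uM) then added, fluorescence read after 2.5 h.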
Ub-GFP proteasome: inhibits proteasome, raising ubiquitin-GFP reporter fluorescence. AID 526. 67,000 tested, under 10 active. Potency, µM (doses to about 45.9 µM), without a hit: at the highest dose activation (GFP accumulation), usual class: activators. Ubiquitin-GFP reporter cells, proteasome inhibition, GFP fluorescence; response scale: untreated = 0%, 10 µM MG-132 = 100%; active means well fitted activation curve with a large enough effect, not every such curve was filed as active; inconclusive means small, poorly fitted or top-dose-only effect, or another doubt; inactive means no such curve, though single readings can be large or run the other way; further: potency means the concentration at half of the fitted maximal effect
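U2OS cells stably expressing ubiquitin(G76V)-GFP, seeded overnight in 0.5% FBS medium, were exposed to compounds (qHTS, 46 uM to 2.9 nM) for 4 hr at 37 °C. GFP-positive cells were counted by laser cytometry (488 ex/515 em), normalized between basal and 10 uM MG-132.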
GBA activity: human lysosomal glucosylceramidase modulation. purified enzyme, resorufin glucoside fluorescence (screen aimed at inhibitors), 20 min. Potency, µM. hit rate 1.1% among 48,000. AID 360; in the data active means potency below about 15 µM; inconclusive means mostly about 16 µM to 33 µM;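 further: potency means the concentration at half of the fitted maximal effect; the screen sought inhibitors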
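Wild-type enzyme at 0.2 nM final in 50mM citric acid/KH2PO4, 10mM sodium taurocholate, 0.01% tween-20, pH 5.9, with resorufin beta-D-glucopyranoside at 30 uM final. Compounds titrated, 20 min at RT, red fluorescence read; AC50 from titration.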
GFP derepression: epigenetic GFP locus derepression in mouse cells; mouse C127i GFP locus derepression, cytometry, 30 h; Potency, µM (top dose mostly 46.1 µM), for the others: at the highest dose GFP derepression (activation); hit rate 0.09% among 68,000; further: % of control where 0% means no effect
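Read-out is the number of GFP-positive cells, scored as fluorescent objects 20 to 120 um wide, reflecting derepression of a silenced CMV-GFP reporter in murine C127i cells after 30 h compound exposure at 37 C.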
HBB splice mod: hemoglobin beta splicing modulation. HBB splicing reporter cell assay, activation; EGFP reporter with mutant IVS2-654 intron; response scale: normalised to 500 nM splice-correcting PNA. Potency, µM (highest dose often 46.1 µM), for inactives: top-dose activation, actives largely listed as activators. hit rate 0.06% among 65,000; further: potency means the concentration at half of the fitted maximal effect; 0% is about no effect
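Compounds were applied for 2 days to HeLa EGFP-654 cells, 500/well in Optimem with 2% FCS. The reporter's EGFP is disrupted by mis-splicing of beta-globin intron IVS2-654. Readout: summed well GFP fluorescence from 488 nm laser scanning; reference was 500 nM antisense […] 654 PNA.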
Hsp90 Hop PPI: changes Hsp90-Hop TPR2A binding signal, up or down. AID 595. AlphaScreen TPR2A-His6 binding biotin-Hsp90 C-terminal peptide. Potency, µM (series often up to 57 µM), for inactives: at the top dose activity change, negative = inhibition. hit rate 0.44% among 71,000; active means well fitted curve in either direction with a large enough effect; inconclusive means small, poorly fitted or top-dose-only effect, or another doubt; further: potency means the concentration at half of the fitted maximal effect; on the % scale 0 is the no-effect control and ±100 the full control effect
An asterisk follows results filed as active; [ ] = dose if it differs, or a comment. Unless noted, the call rests on the fitted dose curve; in most records, active means well fitted curve in the direction sought with a large enough effect; inconclusive means small, poorly fitted or top-dose-only effect, or another doubt; inactive means no such curve, though single readings can be large; an effect the other way counts as inactive or inconclusive.

What do the screens show for `NC1=NC(=Nc2ccccc2)c2ccccc21`?
USP2a inhib: -2%; Ub-GFP proteasome: -2%; GBA activity: 10*; GFP derepression: 0%; HBB splice mod: 12%[57.5 µM]; Hsp90 Hop PPI: -3%

Results for COc1cc2c3c(c1)/C(=C1/SC(NC(C)=O)=NC1=O)C(=O)N3C(C)(C)C=C2C ?
USP2a inhib: 44%; Ub-GFP proteasome: -4%; GBA activity: inconclusive; GFP derepression: 2%; HBB splice mod: -2%; Hsp90 Hop PPI: 25µM*

What do the screens show for `CCOC(=O)CNc1c(-c2ccc(O)cc2)nc2ccccn12`?
Ub-GFP proteasome: -2%; GBA activity: inconclusive; GFP derepression: 4%; HBB splice mod: 0%[57.5 µM]; Hsp90 Hop PPI: -2%

Results for O=Cc1ccsc1B(O)O ?
HBB splice mod: 0%

Results for CC1(C)CC23C(=O)CCC(O)C2(C)CCC13 (stereo not drawn) ?
USP2a inhib: -1%

Results for CC(C)CO/N=C1/C[C@@H](O)[C@@H](O)[C@@H]2[C@@H]3C(=O)N(Cc4ccc5c(c4)OCO5)C(=O)[C@H]3CC[C@@H]12 ?
HBB splice mod: 0%[9.22 µM]

How did Cc1cc(C)c2c(CN3CCN(CCO)CC3)cc(=O)oc2c1 do in these assays?
USP2a inhib: -3%; Ub-GFP proteasome: 11%; GBA activity: 5.5*; GFP derepression: 0%; HBB splice mod: -2%; Hsp90 Hop PPI: -3%

What do the screens show for `CC1(C)C[C@@H]2C(=O)CCC3O[C@@]3(C)CCC21` (stereo partly drawn)?
USP2a inhib: -10%

How did CCOC(=O)CCSc1nc2c(c(C(F)(F)F)c1C#N)CCC2 do in these assays?
USP2a inhib: -13%; Ub-GFP proteasome: 0%; GBA activity: 15*; GFP derepression: 0%; HBB splice mod: -1%; Hsp90 Hop PPI: inconclusive

What do the screens show for `Cn1c(N2CCOCC2)nc(-c2ccccc2)c1-c1ccccc1`?
USP2a inhib: 4%; Ub-GFP proteasome: -1%; GBA activity: 8.6*; GFP derepression: 0%; HBB splice mod: -1%; Hsp90 Hop PPI: -7%

What do the screens show for `Cc1noc(C)c1C(=O)N1CCC2(CCCN(Cc3nccs3)C2)CC1`?
USP2a inhib: 8%; Ub-GFP proteasome: -9%; GFP derepression: -7%[9.22 µM]; HBB splice mod: 3%; Hsp90 Hop PPI: 6%

What do the screens show for `COc1ccc(N2CCN(S(=O)(=O)/C=C/c3ccccc3)CC2)cc1`?
USP2a inhib: -2%; Ub-GFP proteasome: -5%; GBA activity: >77; GFP derepression: 0%; HBB splice mod: -1%; Hsp90 Hop PPI: -3%

What do the screens show for `O=C(O)CCCNc1cc(N2CCC3(CC2)OCCO3)c2noc3c2c1C(=O)c1ccccc1-3`?
USP2a inhib: 14%; Ub-GFP proteasome: -10%; GBA activity: 12*; GFP derepression: 4%; HBB splice mod: -1%; Hsp90 Hop PPI: 3.2µM*

How did O=C(Nc1cccc(F)c1)N1CCCC2(CCN(C(=O)c3ccncc3)CC2)C1 do in these assays?
USP2a inhib: 19%; Ub-GFP proteasome: 22%; GFP derepression: 9%[9.22 µM]; HBB splice mod: 0%; Hsp90 Hop PPI: -6%

How did CCCCOc1ccc(C2C3CN(C(=O)OCC)CC=C3C(C#N)=C(N)C2(C#N)C#N)cc1OC (stereo not drawn) do in these assays?
USP2a inhib: 30%; GBA activity: 15*; GFP derepression: 29%; HBB splice mod: 0%[0.369 µM]; Hsp90 Hop PPI: -20%

How did COc1ccc(S(=O)(=O)N(C)c2ccc(OCC(=O)Nc3cc(C)on3)cc2)cc1 do in these assays?
USP2a inhib: 31%; Ub-GFP proteasome: 4%; GFP derepression: 3%; HBB splice mod: 1%; Hsp90 Hop PPI: -3%

Results for CNC(=O)[C@H](C)/C=C/C(NC(=O)OCc1ccccc1)c1ccc(C(=O)OC)cc1 (stereo partly drawn) ?
HBB splice mod: -1%; Hsp90 Hop PPI: -9%

How did COc1ccc(CNc2ccnc(-c3cccc(C#N)c3)n2)c(OC)c1 do in these assays?
USP2a inhib: inconclusive; Ub-GFP proteasome: -6%; GFP derepression: 1%[9.22 µM]; HBB splice mod: 0%; Hsp90 Hop PPI: 20%

What do the screens show for `N#C/C(=C/c1ccc(N2CCCCCC2)o1)c1ccc(F)cc1`?
USP2a inhib: 19%; Ub-GFP proteasome: 0%; GBA activity: >77; GFP derepression: 3.2µM*; HBB splice mod: inconclusive; Hsp90 Hop PPI: -14%

Results for CCNc1ncc2nc(-c3ccccc3)c(=O)n(-c3ccc(OC)cc3)c2n1 ?
USP2a inhib: 76%; Ub-GFP proteasome: 9%; GFP derepression: 2%[9.22 µM]; HBB splice mod: 2%; Hsp90 Hop PPI: 4µM*

Results for O=S(=O)(Nc1ccc(-c2cn3ccsc3n2)cc1)c1ccc2c(c1)OCCO2 ?
USP2a inhib: 23%; Ub-GFP proteasome: -2%; GBA activity: 15*; GFP derepression: -3%; HBB splice mod: 0%[57.5 µM]; Hsp90 Hop PPI: -11%

How did Cc1cc(NC(=O)c2ccc(NC(=O)C(C)Oc3ccccc3)cc2)no1 (stereo not drawn) do in these assays?
USP2a inhib: 7%; Ub-GFP proteasome: -8%; GBA activity: 1.9*; GFP derepression: 0%; HBB splice mod: -2%; Hsp90 Hop PPI: -3%

Results for CCOc1ccc(Nc2cc(C)nc(N3CCOCC3)n2)cc1 ?
USP2a inhib: -10%; Ub-GFP proteasome: 2%; GBA activity: 3.4*; GFP derepression: 4%; HBB splice mod: 13%[0.369 µM]; Hsp90 Hop PPI: inconclusive

Results for Cc1ccc(-c2noc(CCC(=O)NCCN3CCc4ccccc4C3)n2)cc1 ?
USP2a inhib: 26%; Ub-GFP proteasome: -4%; GBA activity: 15*; GFP derepression: 3%; HBB splice mod: 1%; Hsp90 Hop PPI: 3%

Results for Cn1cccc1C(=O)N1CCC2(CCCN(c3cccc(-c4ccccc4)c3)C2)CC1 ?
USP2a inhib: 131%; Ub-GFP proteasome: -4%; GFP derepression: 2%[9.22 µM]; HBB splice mod: 4%; Hsp90 Hop PPI: inconclusive

How did CCOC(=O)CNc1c(-c2ccc(O)cc2)nc2ccc(Cl)cn12 do in these assays?
USP2a inhib: 6%; Ub-GFP proteasome: -3%; GBA activity: 4.1*; GFP derepression: -2%; HBB splice mod: 6%; Hsp90 Hop PPI: -19%

How did Cc1cc(NC(=O)c2ccc(N(C)S(=O)(=O)c3ccccc3)cc2)no1 do in these assays?
USP2a inhib: 3%; Ub-GFP proteasome: 3%; GBA activity: 15*; GFP derepression: 2%; HBB splice mod: -1%; Hsp90 Hop PPI: -2%

Screens deposited in PubChem by National Center for Advancing Translational Sciences (NCATS).
